Eleven compounds from PubChem BioAssay (EPA / NIEHS) can be followed below.

Inconclusive results are not listed. Active and inactive are the calls of the source. The calls were made as follows, unless noted: active = hit-call score of the fitted dose curve at least 0.9, where 1 is the maximum; inactive = score below 0.9.

Test [1] addresses Nucleoli Translocation, AR (gene 367) (UniProt P10275). Kind of test: UPITT_HCI_U2OS_AR_TIF2_Nucleoli_Antagonist: University of Pittsburgh U2OS Androgen Receptor-Transcriptional Intermediary Factor 2 (AR-TIF2) Antagonism High Content Imaging Assay for Nucleoli Translocation (AID 2283997; active = hit-call score of the fitted dose curve at least 0.9, where 1 is the maximum). The method in brief:
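Antagonism is read as loss of nucleolar AR-RFP signal relative to DHT, imaged in U2OS cells also carrying GFP-TIF2. Compounds screened at 20 uM final, 0.2% DMSO; primary actives retested in triplicate.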

The target in test [2] is Ratio of Nucleoli Translocation and Cytoplasm, AR (gene 367) (UniProt P10275). The test is described as follows: UPITT_HCI_U2OS_AR_TIF2_Nucleoli_Cytoplasm_Ratio_Antagonist: University of Pittsburgh U2OS Androgen Receptor-Transcriptional Intermediary Factor 2 (AR-TIF2) Antagonism High Content Imaging Assay for Ratio of Nucleoli Translocation and Cytoplasm (AID 2283999; active = hit-call score of the fitted dose curve at least 0.9, where 1 is the maximum;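 also: antagonists lower the DHT-driven ratio of nucleolar to cytoplasmic red signal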). The method in brief:
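This antagonist-mode endpoint tracks AR-RFP localisation, the nucleolus-to-cytoplasm intensity ratio, in TIF2-GFP-coexpressing U2OS cells. DMSO stays at or below 0.5%; testing spans 20 uM single-dose and 0.195–50 uM series, with DHT setting the activity baseline.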

Test [3] in a line: CCTE_Harrill_HTTr_Viability_MCF7: CCTE's 6-hour Cell Viability Assessment for the High-Throughput Transcriptomics (HTTr) Platform, in MCF-7 cells cultured in DMEM + 10% fetal bovine serum, Harrill Lab (AID 2284010). An outline of the steps:
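Eight-point concentration series, six-hour exposure. Propidium iodide exclusion imaged to assess membrane integrity as a cytotoxicity readout; bidirectional fitting was done with DMSO as negative control and activity baseline.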

Test [4] in a line: CCTE_Harrill_HTTr_Apoptosis_MCF7: CCTE's 6-hour Apoptosis Assessment for the High-Throughput Transcriptomics (HTTr) Platform, in MCF-7 cells cultured in DMEM + 10% fetal bovine serum, Harrill Lab (AID 2284011). An outline of the steps:
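MCF-7 cells in DMEM + 10% fetal bovine serum were exposed to chemicals for 6 hours over an eight-point dilution series. Caspase-3/7 activation was imaged by high content imaging with CellEvent Caspase 3/7 Green; bidirectional fitting used DMSO as baseline.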

A short description of test [5]: CCTE_Harrill_HTTr_CellCount_MCF7: CCTE's Cell Proliferation Assessment for the High-Throughput Transcriptomics (HTTr) Platform, Harrill Lab (AID 2284012; active = hit-call score of the fitted dose curve at least 0.9, where 1 is the maximum;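 also: intended direction is loss of nuclei count meaning fewer cells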). An outline of the steps: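 For this full-screen endpoint, MCF-7 cultures received eight compound dilutions for six hours. Well nuclei counts from Hoechst imaging were analyzed relative to DMSO.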
Test [6] is described as follows: CCTE_Shafer_MEA_acute_spike_number: CCTE's Neural Acute Assay for Total Number of Spikes, Shafer Lab (AID 2284008).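 As to AC50: curve fitted for decrease in spike count so AC50 reflects inhibitors.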 An outline of the steps:
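Primary rat cortical neurons on 16-electrode MEA wells; on DIV 13 or 15, 40-min baseline then 40-min recording with compound (0.03-40 uM) at 37 C. Spikes detected at 8x rms noise; percent change versus baseline, DMSO as negative control.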

The nature of test [7]: CCTE_Shafer_MEA_acute_firing_rate_mean: CCTE's Neural Acute Assay for Mean Firing Rate, Shafer Lab (AID 2284009).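 Also: analyzed for loss of signal so actives lower firing rate relative to DMSO.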 An outline of the steps:
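Primary rat cortical neurons on 16-electrode MEA wells were exposed on DIV 13 or 15 to compound (0.03-40 uM). Spike counts per recording time, averaged over electrodes, were compared between 40-min baseline and 40-min post-exposure recordings as percent change.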

Test [8] in a line: CCTE_Shafer_MEA_acute_burst_number: CCTE's Neural Acute Assay for Single-Electrode Bursts, Shafer Lab (AID 2284013). An outline of the steps: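 Primary rat cortical neurons on 16-electrode MEA wells, DIV 13 or 15, exposed to compound (0.03-40 uM; ≥3 wells); 40-min recordings at 37 C before and after treatment. Burst count expressed as percent change from baseline, DMSO as negative control.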

The nature of test [9]: CCTE_Shafer_MEA_acute_burst_duration_mean: CCTE's Neural Acute Assay for Mean Burst Duration, Shafer Lab (AID 2284014).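 Also: hits are decreases in mean burst duration relative to DMSO controls.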 An outline of the steps: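 Mean burst duration was compared between a 40 min baseline and a 40 min recording in the presence of compound (0.03-40 uM, 37 C), giving percent change per well. Cultures were rat cortical neurons at DIV 13 or 15; wells needed ≥10 active electrodes.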

Test [10] in a line: CCTE_Shafer_MEA_acute_per_burst_spike_number_mean: CCTE's Neural Acute Assay for Average Number of Spikes Per Burst, Shafer Lab (AID 2284015).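 Also: hits are decreases in mean spikes per burst versus baseline.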 An outline of the steps: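 Percent change in mean spikes per single-electrode burst is compared between a 40 min baseline and a 40 min recording with compound (0.03-40 uM). Cultures were rat cortical neurons on MEA plates at DIV 13 or 15, recorded at 37 C, with DMSO as the negative control.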

Test [11] can be described thus: CCTE_Shafer_MEA_acute_interburst_interval_mean: CCTE's Neural Acute Assay for Mean Interburst Interval, Shafer Lab (AID 2284016).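 Also: percent change of mean interburst interval versus each well's own pre-dose baseline; curves fitted for decrease in interburst interval relative to DMSO.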 An outline of the steps: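 Percent change in mean single-electrode interburst interval was calculated per well from 40 min recordings before and after compound (0.03-40 uM). Recordings were made at 37 C on rat cortical cultures at DIV 13 or 15, with spikes detected at 8x rms threshold.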

Test [12] concerns the target Nucleoli Translocation, AR (gene 367) (UniProt P10275). Kind of test: UPITT_HCI_U2OS_AR_TIF2_Nucleoli_Agonist: University of Pittsburgh U2OS Androgen Receptor-Transcriptional Intermediary Factor 2 (AR-TIF2) Agonism High Content Imaging Assay for Nucleoli Translocation (AID 2283998; active = hit-call score of the fitted dose curve at least 0.9, where 1 is the maximum). The method in brief:
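Cells express human AR fused to red fluorescent protein and TIF2 fused to GFP. Red fluorescence in the nucleolar region was quantified by high-content imaging and fitted as gain-of-signal against a DMSO baseline. Compounds were tested at 0.195 to 50 uM final (0.5% DMSO).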

Test [13] deals with Ratio of Nucleoli Translocation and Cytoplasm, AR (gene 367) (UniProt P10275). Kind of test: UPITT_HCI_U2OS_AR_TIF2_Nucleoli_Cytoplasm_Ratio_Agonist: University of Pittsburgh U2OS Androgen Receptor-Transcriptional Intermediary Factor 2 (AR-TIF2) Agonism High Content Imaging Assay for Ratio of Nucleoli Translocation and Cytoplasm (AID 2284000; active = hit-call score of the fitted dose curve at least 0.9, where 1 is the maximum;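 also: hits raise the red nucleolar to cytoplasm ratio above vehicle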). An outline of the steps:
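Compounds tested at 20 uM final in primary screen (0.2% DMSO) and 0.195-50 uM final in dose-response (0.5% DMSO). Imaging of human U2OS cells bearing RFP-AR and GFP-TIF2; endpoint is nucleoli/cytoplasm red signal ratio, positive direction relative to DMSO.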

Another test deals with DIO1 (gene 1733). Kind of test: CCTE_GLTED_hDIO1: CCTE's human Deiodinase 1 (DIO1) Inhibition Assay, Great Lakes Toxicology and Ecology Division (GLTED) Lab (AID 2283987; active = hit-call score of the fitted dose curve at least 0.9, where 1 is the maximum;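 also: isolated human DIO1 enzyme in a cell-free setup rather than cells; enzyme activity read as free iodide liberated from substrate via Sandell-Kolthoff colorimetry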). An outline of the steps: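 Cell-free human DIO1 enzyme was incubated with test chemical for 3 h, and iodide released from substrate was measured by Sandell-Kolthoff absorbance. Loss of signal versus DMSO baseline indicated inhibition; plates were run in triplicate.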

Chain of Ratio of Nucleoli Translocation and Cytoplasm, AR (gene 367) (P10275 whole entry, looked up): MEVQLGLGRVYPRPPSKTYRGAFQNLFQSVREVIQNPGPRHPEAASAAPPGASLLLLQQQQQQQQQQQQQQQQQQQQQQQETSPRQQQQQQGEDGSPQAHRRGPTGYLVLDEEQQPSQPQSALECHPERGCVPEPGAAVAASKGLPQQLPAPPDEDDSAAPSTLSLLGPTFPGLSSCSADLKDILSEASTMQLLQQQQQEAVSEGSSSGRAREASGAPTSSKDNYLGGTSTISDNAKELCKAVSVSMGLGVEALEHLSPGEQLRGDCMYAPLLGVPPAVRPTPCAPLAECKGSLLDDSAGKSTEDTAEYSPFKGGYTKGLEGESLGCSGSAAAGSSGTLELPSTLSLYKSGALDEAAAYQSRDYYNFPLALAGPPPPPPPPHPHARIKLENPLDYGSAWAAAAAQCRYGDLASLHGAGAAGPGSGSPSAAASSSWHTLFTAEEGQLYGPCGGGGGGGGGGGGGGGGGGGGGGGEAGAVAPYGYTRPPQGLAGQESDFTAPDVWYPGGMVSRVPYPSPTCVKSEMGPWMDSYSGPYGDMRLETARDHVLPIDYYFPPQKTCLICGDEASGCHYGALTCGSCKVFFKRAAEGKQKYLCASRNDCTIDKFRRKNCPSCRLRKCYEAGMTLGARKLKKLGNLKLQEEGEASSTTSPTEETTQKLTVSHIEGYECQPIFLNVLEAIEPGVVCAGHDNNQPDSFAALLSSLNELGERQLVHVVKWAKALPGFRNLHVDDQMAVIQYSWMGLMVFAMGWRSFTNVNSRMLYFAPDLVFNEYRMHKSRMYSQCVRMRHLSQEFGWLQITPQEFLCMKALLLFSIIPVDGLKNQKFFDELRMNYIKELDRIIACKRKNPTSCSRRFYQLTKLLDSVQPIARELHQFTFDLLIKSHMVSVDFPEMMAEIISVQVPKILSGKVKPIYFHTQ
Chain of Nucleoli Translocation, AR (gene 367) (P10275 whole entry, looked up, the tested form may be a part): as the sequence (P10275 whole entry, looked up) above

Consider `CC1COCc2cc3c(cc21)C(C)(C)C(C)C3(C)C` (stereo not drawn), for which the AC50 in test [1] is 9.92 µM (active). Moreover, the outcome in [2], in test [3], in test [4] and in [5] was inactive.
`O=C1NS(=O)(=O)c2ccccc21`: the AC50 is 0.00978 µM (active) in [6], 0.00978 µM (active) in test [7] and 0.003 µM (active) in test [8]. In addition, the outcome in [3], in [4], in test [5], in test [9], in test [10] and in test [11] was inactive.
For `CC(C)[C@@H]1CC[C@@H](C)C[C@H]1O`, the call in test [1], in test [12], in test [3] and in [4] was inactive.
Consider `CCCCC=O`, for which the call in [6], in test [7], in test [3], in test [4], in [5] and in test [8] was inactive. For the same compound, the outcome in test [9], in test [10] and in [11] was inactive.
Regarding `c1cc2cccc3c4cccc5cccc(c(c1)c23)c54`, the result in test [3] and in test [4] was inactive.
In the case of `N=C(N)c1ccc(OCCCCCOc2ccc(C(=N)N)cc2)cc1`, the result in test [6], in test [7], in test [3], in test [4], in [5] and in test [8] was inactive. In addition, the compound was called inactive in test [9], in test [10] and in test [11].
With `CCCCCc1ccc(O)cc1`, the concentration at half-maximal activity (AC50) is 31.9 µM (active) in test [1], 39.1 µM (active) in [12] and 86.1 µM (active) in [2]. Besides, the outcome in test [13] was inactive.
In the case of `CCCCCCCCCC=CCC1CC(=O)OC1=O` (stereo not drawn), in the test on DIO1 (gene 1733), the AC50 was 31.9 µM (active). The compound was classed as inactive in test [1], in [13], in test [3] and in test [4].
With `Oc1c(Cl)cc(Cl)cc1Sc1cc(Cl)cc(Cl)c1O`, the outcome in [6], in test [7], in test [3], in [4], in test [5] and in [8] was inactive. Also, the call in test [9] and in test [11] was inactive. In addition, the AC50 in test [10] is 9.08 µM (active).
On to `CCCCCCCCCCCC`, for which, in the test with DIO1 (gene 1733), the concentration at half-maximal activity (AC50) was 84.4 µM (active). Besides, the result in [6], in test [7], in test [3], in test [4], in [5] and in test [8] was inactive. The result in test [9], in test [10] and in test [11] was inactive.
As for `NC(=NCCCCCCN=C(N)/N=C(\N)Nc1ccc(Cl)cc1)/N=C(\N)Nc1ccc(Cl)cc1`, the AC50 is 21.3 µM (active) with DIO1 (gene 1733), 16.5 µM (active) in test [1], 11.6 µM (active) in test [2] and 70 µM (active) in [3]. Besides, the result in [12], in test [13] and in test [4] was inactive.

What is called AC50 is the concentration at which the activity in the assay is half-maximal.
